Source: PubChem BioAssay (NCATS)
Records with an inconclusive call do not appear. A call without a number means that no potency is given here. Active and inactive are the calls of the source. Unless noted, calls follow the shape of the dose curve; as a rule, active = well fitted curve in the direction sought with a large enough effect; inconclusive = small, poorly fitted or top-dose-only effect, or another doubt; inactive = no such curve, though single readings can be large; an effect the other way counts as inactive or inconclusive.

Legend:
[1] = NCATS anti-infectives library activity on HEK293 viability as a counter-qHTS vs the C. elegans viability qHTS (AID 1745854);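 also: HEK293 cells exposed to compounds for 24 hr before the viability read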
Procedure, shortened: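 Compounds were acoustically plated (several concentrations, 1:5, final up to 41.7 uM), then 1500 HEK293 cells added per well and incubated 24 hr at 37C, 5% CO2. CellTiter-Glo was added and luminescence read after 10 min.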

[2] = molecular target: Glutathione peroxidase 1 (Homo sapiens) (UniProt P07203); experiment: Primary qHTS Assay for Inhibitors of Recombinant Selenoprotein Glutathione Peroxidase 1 (GPX1) (AID 1845191); also: nearly all actives have a fitted effect of over 65% in size
Procedure, shortened: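 GR-coupled assay: compounds preincubated 30 min at room temperature with GPX1, then reaction started with CHP; final 10 nM GPX1, 1 mM GSH, 0.5 mM CHP, 0.5 mM NADPH, 100 nM GR, 0.01% BSA, pH 7.5 Tris buffer. NADPH fluorescence (340/450 nm) read at 0 and 15 min.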

[3] = molecular target: Phospholipid hydroperoxide glutathione peroxidase GPX4 (Homo sapiens) (UniProt P36969); experiment: Primary qHTS Assay for Inhibitors of Recombinant Selenoprotein Glutathione Peroxidase 4 (GPX4) (AID 1845192); also: nearly all actives have a fitted effect of over 65% in size; also: potency is read from the fitted curve at half-maximal effect
Procedure, shortened: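 GR-coupled assay: recombinant GPX4 preincubated 30 min with compound at room temperature; final 200 nM GPX4, 1 mM GSH, 0.5 mM cumene hydroperoxide, 0.5 mM NADPH, 100 nM GR, 0.01% BSA, pH 7.5 Tris. NADPH fluorescence (340/450 nm) read at 0 and 15 min.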

[4] = Quantitative High-Throughput drug screen in 47 multiple myeloma cell lines against the NCATS MIPE library collection: FR4_PLB cell viability assay (AID 1918924; also: nearly all actives have a fitted effect of over 35% in size; also: potency is read from the fitted curve at half-maximal effect)
Procedure, shortened: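 Myeloma cell lines, 500 cells per well, exposed to MIPE 4.0 library compounds for 48 h at 37C, 5% CO2. Viability from ATP by CellTiter-Glo luminescence; normalised to DMSO (100%) and media-only (0%) wells.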

[5] = Quantitative High-Throughput drug screen in 47 multiple myeloma cell lines against the NCATS MIPE library collection: Delta47_JCRB cell viability assay (AID 1918925; also: nearly all actives have a fitted effect of over 45% in size; also: potency is read from the fitted curve at half-maximal effect)
Procedure, shortened: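 Primary qHTS used for cherry-picking: cells at 500/well, library compounds for 48 h (37C, 5% CO2), luminescent ATP assay.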

[6] = molecular target: Catechol O-methyltransferase (Homo sapiens) (UniProt P21964); experiment: Confirmatory Screen for Target Class Profiling of Small Molecule Inhibitors of Methyltransferases (AID 1745852; calls by dose curve; also: potency is read from the fitted curve at half-maximal effect); conditions: MTase-Glo luminescence, SAH detection, recombinant enzyme; measured here: COMT max response; stronger effect = lower value
[7] = molecular target: Guanidinoacetate N-methyltransferase (Homo sapiens) (UniProt Q14353); experiment: as above; conditions: MTase-Glo luminescence, SAH detection, recombinant enzyme; activity change, negative = inhibition: at 57.3 µM (top of the series)
[8] = molecular target: Nicotinamide N-methyltransferase (Homo sapiens) (UniProt P40261); experiment: as above; conditions: MTase-Glo luminescence, SAH detection, recombinant enzyme; measured here: NNMT max response; stronger effect = lower value
[9] = molecular target: Phenylethanolamine N-methyltransferase (Homo sapiens) (UniProt P11086); experiment: as above; conditions: MTase-Glo luminescence, SAH detection, recombinant enzyme; measured here: PNMT max response; stronger effect = lower value
[10] = molecular target: Luciferin 4-monooxygenase (Photinus pyralis) (UniProt P08659); experiment: Primary firefly luciferase (FLuc) qHTS assay for identification of artifact compounds. (AID 1845220); also: nearly all actives have a fitted effect of over 60% in size
Procedure, shortened: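 Titrated compounds were incubated 15 min at RT, protected from light, with luciferin and ATP at 10 uM; reaction started with 10 nM FLuc, luminescence imaged at 5 min, and concentration-response fitted by Hill equation.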

[11] = Primary fluorescence-based thiol-reactive (MSTI) qHTS assay for identification of artifact compounds. (AID 1845221); also: nearly all actives have a fitted effect of over 65% in size; also: potency is read from the fitted curve at half-maximal effect
Procedure, shortened: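 One-hour, room-temperature, dark incubation of compound with 4 uM MSTI in PBS (pH 7.4, 2% DMSO) precedes a fluorescence read at 525 nm excitation, 598 nm emission; Hill-equation fitting yields concentration-response values.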

[12] = test system: Nanoluciferase (engineered Oplophorus gracilirostris luciferase); experiment: Primary Nanoluciferase (NLuc) qHTS assay for identification of artifact compounds. (AID 1845222);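 also: NLuc secreted into diluted conditioned medium of S16 cells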
Procedure, shortened: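 qHTS format, against NLuc in S16 cell-conditioned medium. Nano-Glo substrate 1:100 was added after 15 min at room temperature. Luminescence was taken after a further 5 min.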

[13] = Primary redox qHTS assay for identification of artifact compounds. (AID 1845223)
Procedure, shortened: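 Amplex Red (25 uM) and HRP (250 mU/mL) in HBSS, with compounds for 15 min, then 250 uM DTT for 30 min, room temperature, dark. Fluorescence 525/598 nm read; normalized to DMSO and 10 uM DA3003; Hill fit.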

[14] = Viability counterscreen for agonist of constitutive androstane receptor (CAR) against the NCATS DSHEA and TCM libraries (AID 1794838);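 also: HepG2 cells with CYP2B6 reporter and hCAR plus 0.75 µM PK11195 antagonist; potency is read from the fitted curve at half-maximal effect; cells exposed to compound for 24 h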
Procedure, shortened: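 Cell viability, from CellTiter-Fluor fluorescence (405/540 nm), was scored after a 24 h, 37C exposure of HepG2 cells carrying CYP2B6 reporter and hCAR to test substances in presence of 0.75 uM PK11195.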

[15] = HepG2 viability counterscreen (readout 2: ATP content) against the NCATS DSHEA and TCM libraries (AID 1794840);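 also: HepG2 cells exposed to substances for about 24 h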
Procedure, shortened: (§1)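 Readout 1: cellular protease activity, GF-AFC substrate (25 uM final, 30 min, fluorescence 380/510 nm). Readout 2: ATP content by CellTiter-Glo luminescence after 30 min at RT. Both follow ~24 h exposure of HepG2 cells (1,000/well) to substances.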

[16] = HepG2 viability counterscreen (readout 1: protease activity) against the NCATS DSHEA and TCM libraries (AID 1794841);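 also: cells exposed to compounds for about 24 h before the protease read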
Procedure, shortened: as §1

[17] = NCATS anti-infectives library activity on the primary C. elegans qHTS viability assay (AID 1745855; calls by dose curve)
Procedure, shortened: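 Viability read-out is GFP fluorescence of PE254-GFP-FLuc C. elegans, measured by laser cytometry (488 nm) at day 0, 3 and 7. Ten L1 worms per well were incubated 7 days at 21 °C with compounds and bacterial capsules in S medium.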

Chain of Phospholipid hydroperoxide glutathione peroxidase GPX4 (Homo sapiens) (P36969 whole entry, looked up): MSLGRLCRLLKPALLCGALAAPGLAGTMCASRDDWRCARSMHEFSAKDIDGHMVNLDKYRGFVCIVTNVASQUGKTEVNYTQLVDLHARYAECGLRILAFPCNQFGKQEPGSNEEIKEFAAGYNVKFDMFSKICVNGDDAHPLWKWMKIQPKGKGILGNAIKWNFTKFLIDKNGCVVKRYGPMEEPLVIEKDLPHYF
Chain of Glutathione peroxidase 1 (Homo sapiens) (P07203 whole entry, looked up): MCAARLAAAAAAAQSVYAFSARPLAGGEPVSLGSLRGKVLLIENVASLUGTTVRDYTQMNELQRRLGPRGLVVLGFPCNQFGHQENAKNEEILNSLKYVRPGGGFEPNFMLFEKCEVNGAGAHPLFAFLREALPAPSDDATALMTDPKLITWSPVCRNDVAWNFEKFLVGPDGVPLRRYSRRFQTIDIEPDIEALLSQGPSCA
Chain of Nicotinamide N-methyltransferase (Homo sapiens) (P40261 whole entry, looked up): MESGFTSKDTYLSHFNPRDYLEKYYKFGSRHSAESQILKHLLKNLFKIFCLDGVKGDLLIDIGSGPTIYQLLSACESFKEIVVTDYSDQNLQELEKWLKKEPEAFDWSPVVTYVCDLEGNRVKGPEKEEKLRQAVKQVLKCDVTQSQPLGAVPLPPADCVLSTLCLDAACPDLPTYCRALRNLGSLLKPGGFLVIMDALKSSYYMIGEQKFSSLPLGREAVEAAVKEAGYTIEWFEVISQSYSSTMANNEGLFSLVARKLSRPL
Chain of Catechol O-methyltransferase (Homo sapiens) (P21964 whole entry, looked up): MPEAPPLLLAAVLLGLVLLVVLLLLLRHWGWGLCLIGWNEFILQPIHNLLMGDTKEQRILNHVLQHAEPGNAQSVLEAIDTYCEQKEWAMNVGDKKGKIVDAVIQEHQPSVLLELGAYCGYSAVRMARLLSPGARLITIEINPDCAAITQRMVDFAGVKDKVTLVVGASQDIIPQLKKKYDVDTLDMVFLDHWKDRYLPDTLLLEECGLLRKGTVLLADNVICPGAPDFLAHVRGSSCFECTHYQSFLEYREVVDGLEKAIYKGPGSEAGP
Chain of Phenylethanolamine N-methyltransferase (Homo sapiens) (P11086 whole entry, looked up): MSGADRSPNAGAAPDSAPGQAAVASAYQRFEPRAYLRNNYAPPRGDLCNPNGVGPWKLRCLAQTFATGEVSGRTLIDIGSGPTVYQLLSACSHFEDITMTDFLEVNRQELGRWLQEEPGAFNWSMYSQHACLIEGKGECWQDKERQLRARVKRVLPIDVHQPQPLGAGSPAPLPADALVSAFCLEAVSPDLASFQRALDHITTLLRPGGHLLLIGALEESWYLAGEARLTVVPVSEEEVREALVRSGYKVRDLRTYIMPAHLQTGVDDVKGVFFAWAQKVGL

## N[C@@H](CC(=O)N1CCn2c(nnc2C(F)(F)F)C1)Cc1cc(F)c(F)cc1F
[1]
  outcome: inactive
[2]
  Potency: inactive
[3]
  Potency: inactive
[4]
  Potency: inactive
[5]
  Potency: inactive

## CNC(=O)c1ccc2c(C(=Nc3cccc(CN(C)C)c3)c3ccccc3)c(O)[nH]c2c1
[6]
  activity: -17.1%
[7]
  activity change, negative = inhibition: -9.55%
[8]
  activity: -21.7%
[9]
  activity: -16.3%
[2]
  Potency: inactive
[3]
  Potency: inactive
[10]
  Potency: inactive
[11]
  Potency: inactive
[12]
  Potency: inactive
[13]
  outcome: inactive
[4]
  Potency: inactive
[5]
  Potency: 23.5 µM (active)

## c1ccc(-c2oc3ncnc(NC[C@@H]4CCCO4)c3c2-c2ccccc2)cc1
[6]
  activity: -58.1%
[7]
  Potency: 24.1 µM (active)
[8]
  activity: -46.6%
[9]
  activity: -56.7%
[2]
  Potency: inactive
[3]
  Potency: inactive
[10]
  Potency: inactive
[11]
  Potency: inactive
[12]
  Potency: inactive
[13]
  outcome: inactive

## CNC(=O)[C@H](Cc1ccccc1)NC(=O)[C@H](CC(C)C)[C@H](CSc1cccs1)C(=O)NO
[1]
  outcome: inactive
[2]
  Potency: inactive
[3]
  Potency: inactive
[5]
  Potency: 18.7 µM (active)

## C[C@@]1(c2cc(-c3cncnc3)c(F)cc2F)CCSC(N)=N1
[1]
  outcome: inactive
[2]
  Potency: inactive
[3]
  Potency: inactive
[10]
  Potency: inactive
[11]
  Potency: inactive
[12]
  Potency: inactive
[13]
  outcome: inactive
[5]
  Potency: inactive

## COc1cc2c(cc1Cc1cccc(Cl)c1F)c(=O)c(C(=O)O)cn2[C@H](CO)C(C)C
[1]
  outcome: inactive
[2]
  Potency: inactive
[3]
  Potency: 11.2 µM (active)
[4]
  Potency: 20.9 µM (active)
[5]
  Potency: 20.9 µM (active)

## Cc1cc2nc3c(=O)[nH]c(=O)nc-3n(CC(O)C(O)C(O)CO)c2cc1C (stereo not given)
[14]
  Potency: 25.1 µM (active)
[15]
  outcome: inactive
[16]
  outcome: inactive
[3]
  Potency: inactive

## CCN1C[C@H](C)n2c(c(O)c3c(=O)n(Cc4ccc(F)c(Cl)c4)nc(C(=O)NC)c32)C1=O
[1]
  outcome: inactive
[17]
  Potency: inactive
[2]
  Potency: inactive
[3]
  Potency: inactive
[11]
  Potency: 29.9 µM (active)
[12]
  Potency: inactive
[13]
  outcome: inactive
